Source: PubChem BioAssay
Shown are actives, neighbours in structure and some others; about 21% of the full set was active somewhere.
NS1 function inh = qHTS Assay for Inhibitors of Influenza NS1 Protein Function. 270,000 compounds, 0.4% hits. Potency, µM (series often up to 46.1 µM), for the others: at the top dose activity, positive = more growth; further: potency means the concentration at half of the fitted maximal effect; actives are rising curves; nearly all actives have a fitted effect of over 50% in size
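OD600 was taken as the measure of yeast growth restored by compound in an NS1-expressing S. cerevisiae strain. Cells had been washed out of glucose medium and diluted 1:100 into galactose -URA medium, pH 6.0.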
Cycloheximide cs = Cycloheximide Counterscreen for Small Molecule Inhibitors of Shiga Toxin; 300,000 compounds, 12% hits; max response, %; cell reporter, cycloheximide protein synthesis inhibition counterscreen; in the data active means max response mostly above about 13%, no sharp cut-off; inactive means mostly below about 14%; further: read at 38.3 µM for the half of the compounds with a filed dose; 0% is about no effect
Shiga inhibitor = A qHTS for Small Molecule Inhibitors of Shiga Toxin; Vero cells, Shiga toxin protein synthesis inhibition reporter; inhibition, % at 38.7 µM; 290,000 compounds, 9.2% hits; AID 2315, 2010; in the data active means inhibition mostly above about 28%, no sharp cut-off; inactive means mostly below about 43%; further: 0% is about no effect
Pf growth 96h = Primary qHTS for delayed death inhibitors of the malarial parasite plastid, 96 hour incubation; 320,000 compounds, 6.9% hits; P. falciparum luciferase reporter growth, 96 h; Potency, µM (doses to about 28.7 µM), for inactives: top-dose activity change, negative = inhibition, most hits filed as inhibitors; AID 504834, 2011; active means well fitted inhibition curve with a large enough effect; inconclusive means small, poorly fitted or top-dose-only effect, or another doubt; inactive means no such curve, though single readings can be large or run the other way; further: potency means the concentration at half of the fitted maximal effect; on the % scale 0 is the no-effect control and ±100 the full control effect
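Two parasite generations (96 h, 37 C, 5% CO2) of compound exposure in infected erythrocytes (0.05% parasitemia, 2% hematocrit). Luciferase-reporter P. falciparum; decreased luminescence indicates inhibited growth, aimed at apicoplast-acting delayed death.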
Pf growth 48h = Primary qHTS for delayed death inhibitors of the malarial parasite plastid, 48 hour incubation; P. falciparum luciferase growth in erythrocytes, 48 h; Potency, µM (top dose mostly 28.7 µM), inactives show at the top dose activity change, negative = inhibition, actives largely listed as inhibitors; 310,000 compounds, 5.9% hits; AID 504832, 2011; active means well fitted inhibition curve with a large enough effect; inconclusive means small, poorly fitted or top-dose-only effect, or another doubt; inactive means no such curve, though single readings can be large or run the other way; further: potency means the concentration at half of the fitted maximal effect; on the % scale 0 is the no-effect control and ±100 the full control effect
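Erythrocytes infected with P. falciparum carrying an integrated firefly luciferase reporter (2% hematocrit, 0.1% parasitemia final) were exposed to compounds in RPMI 1640 with 0.5% Albumax at 37 C, 5% CO2. Growth inhibition was scored as reduced luminescence.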
SARS PLpro yeast = qHTS of Yeast-based Assay for SARS-CoV PLP; S. cerevisiae expressing SARS-CoV PLpro, growth rescue; Potency, µM (doses to about 32.9 µM), without a hit: at the highest dose activity, positive = growth rescue, hits mostly activators; 330,000 compounds, 0.19% hits; AID 485353, 2010; further: potency means the concentration at half of the fitted maximal effect; 0% is about no effect; nearly all actives have a fitted effect of over 55% in size
The depositor's hits bear a star; i = inactive; u = inconclusive; x = no result given; [ ] = remark or other dose. Unless noted, the call rests on the fitted dose curve.

SMILES	NS1 function inh	Cycloheximide cs	Shiga inhibitor	Pf growth 96h	Pf growth 48h	SARS PLpro yeast
COc1cccc(-n2c([S-])c(C(=O)Nc3ccc(C(F)(F)F)cc3)[n+]3ccccc23)c1	x	16	25	1%	u	-2%
CN(CC(=O)Nc1ccccc1Br)C(=O)CNC(=O)c1ccco1	x	x	x	5%	25%	0%
Cn1c(/C=C/c2ccc(Cl)cc2)c([N+](=O)[O-])c(=O)n(C)c1=O	-41%	1	-11	3%	u	-3%
Fc1ccc(/C=N\Nc2cccc(F)c2)cc1	19%	-2	-9	-9%	9%	0%
Cc1cc(C(=O)CSc2n[nH]c(N)n2)c(C)n1-c1cc(F)ccc1F	11%	29*	98*	9%[5.75 µM]	11%	7%
COC(=O)c1ccc(COC(=O)CNS(=O)(=O)c2ccc(C)cc2)cc1	x	33*	81*	0%	99%	-8%
O=C(O)c1cc[c]([Hg][S]c2ncnc3nc[nH]c23)cc1	-15%	x	x	x	x	x
CCOC(=O)c1[nH]c2cc3c(cc2c1NC(=O)CN1CCN(CCO)CC1)OCO3	5%	6	18	97%	-12%	2%
CSCCC(NC(=O)c1ccco1)C(=O)OCc1cc([N+](=O)[O-])cc2c1OCOC2 (stereo not drawn)	-6%	-1	-17	1%	79%	-6%
O=C1CS/C(=N/N=C/c2ccccc2OS(=O)(=O)c2ccccc2)N1	-16%	3	-8	u	-27%	-2%
Cc1c(O)ccc(/C=N/Nc2nc(-c3cccnc3)nc3ccccc23)c1O	3%	59*	49*	10µM*	u	-1%
Cc1nc2ccc(NC(=O)Cc3cccs3)cc2s1	-53%	29*	60*	-30%	i	2%
Cc1cc(C(=O)CSc2n[nH]c(N)n2)c(C)n1-c1ccccc1	2%	37*	50*	x	105%	-6%
Cc1ccc(NC(=O)Cn2nnc(C(=O)NCc3cccs3)c2N)cc1Cl	-8%	11	38	9.3µM*	37%	-4%
Cc1cc(=O)[nH]c(Nc2ccc(C(=O)OC(C)C)cc2)n1	-8%	-2	-3	2.6µM*	u	-7%
CC(=O)c1cccc(NC(=O)c2cnccn2)c1	-7%	1	-2	u	43%	-4%
C=CCn1c(C)cc(C(=O)CSc2n[nH]c(N)n2)c1C	1%	28*	98	20%	x	0%
CC(=O)Nc1ccc(S(=O)(=O)NCCC(=O)OCC(=O)N2CCN(C(=O)c3ccco3)CC2)cc1	9%	-2	-2	-8%	-14%	-1%
Cc1nc2ccc(NC(=O)Cc3ccc(Br)cc3)cc2s1	-3%	2	-8	15%	-12%	0%
COc1cccc(/C=N/Nc2nc(C)cc(=O)[nH]2)c1OC	4%	21*	45*	-5%	48%	-2%
COc1ccc(C(=O)NCCCNC(=O)c2cnccn2)cc1	-1%	4	36	-12%	9%	0%
O=c1[nH]c(N/N=C/c2cc3c(cc2[N+](=O)[O-])OCO3)nc2ccccc12	4%	2	-2	u	37%	-2%
CCOc1ccc(CN(C)c2nc(-c3cccnc3)nc3ccccc23)cc1OC	-44%	0	-6	u	12µM*	-50%
O=C(Cc1cccs1)Nc1ccc(F)cc1	0%	10.0*	8	u	27%	-1%
Cc1ccc(NCCC#N)cc1C	-6%	11	-4	96%	-7%	10%
SMILES	NS1 function inh	Cycloheximide cs	Shiga inhibitor	Pf growth 96h	Pf growth 48h	SARS PLpro yeast
Cc1cccc(C)c1OCC(=O)N/N=C/c1ccc2c(c1)OCO2	-6%	-3	-3	361%	20%	4%
Fc1cccc(/C=N/Nc2nc3ccccc3[nH]2)c1	-32%	40*	84*	u	0%	-2%
O=C(NCCN1CCOCC1)c1cc2cc([N+](=O)[O-])ccc2s1	2%	-2	6	34%	13%	1%
Nc1nc(SCC(=O)c2cc(F)ccc2F)n[nH]1	18%	3	-1	2%	0%	-4%
Cc1cc(N/N=C/c2ccc3c(c2)OCO3)nc2ccccc12	-3%	47*	79*	4.7µM*	u	-1%
CCN(CC)S(=O)(=O)c1cc(NC(=O)CNc2c(C)n(C)n(-c3ccccc3)c2=O)ccc1C	x	0	-7	1%	-18%	2%
O=c1[nH]c(N/N=C/c2ccccc2)nc2ccccc12	-19%	43*	72*	2%	-3%	-4%
Clc1cccc(CNc2nc(-c3cccnc3)nc3ccccc23)c1	-15%	-5	-4	u	u	-60%
O=C(CSc1nc2ccccc2c(=O)n1-c1ccc(F)cc1F)c1c[nH]c2ccccc12	14%	12	18	u	u	-30%
COc1ccc(NC(=O)Cn2nnc(C(=O)NCc3cccs3)c2N)cc1Cl	2%	-3	-2	5%	12%	-10%
C(=N\Nc1nc2ccccc2[nH]1)/c1cccc2cccnc12	-53%	47*	79*	1.7µM*	1.7µM*	-4%
Cn1c(-c2cccs2)[n+](C)c2ccccc21	x	0	2	-11%	1µM*	-3%
Fc1ccc(/C=N/Nc2nc3ccccc3[nH]2)cc1F	x	36*	118*	0.52µM*	0.66µM*	-7%
Oc1ccc(/C=N/Nc2nc(-c3cccnc3)nc3ccccc23)c(O)c1	10%	53*	41*	u	9.3µM*	1%
Cc1ccc(NC(=O)Cc2cccs2)cc1Cl	-50%	38*	50*	u	31%	-10%
COc1ccc(-c2[nH]c(-c3ccc(F)cc3)nc2SCC(=O)NC2CCCC2)cc1	14%	-1	-5	u	-23%	-2%
C(=N\Nc1nc(N2CCCCC2)nc(N2CCCCC2)n1)/c1c[nH]c2ccccc12	0%	10	-4	6.6µM*	u	-4%
C(/CCc1ccccc1)=N\Nc1nc2ccccc2[nH]1	x	27*	47*	u	u	-2%
Cc1ccc(-n2c(C)cc(C(=O)CSc3n[nH]c(N)n3)c2C)cc1	13%	10.0*	54	3.3µM*	u	-5%
O=C(CSc1nc2ccccc2[nH]1)NCC1CCCO1 (stereo not drawn)	7%	8	35	19%	14%	28%
CCOC(=O)/C(=N\Nc1ccc(Cl)cc1)Sc1nnc(-c2ccc(OC)cc2)n1C	-15%	-1	12	u	2%	-32%
O=C1C2CCCCC2C(=O)N1c1ccc(S(=O)(=O)Nc2ncccn2)cc1 (stereo not drawn)	-2%	-4	-15	u	-14%	-1%
COc1ccc(/C=N/Nc2nc3ccccc3[nH]2)c(OC)c1OC	1%	41*	141*	4.1µM*	u	-2%
